An excerpt weighted towards active compounds, which were near 1.5% of everything screened.
Eya2 phos inh – Eya2 (human) phosphatase inhibition | O00167 | recombinant Eya2, OMFP fluorescence dephosphorylation (OMFP is methylfluorescein phosphate) | Potency, µM (highest dose often 76.9 µM), for the others: top-dose activity, negative = inhibition, hits mostly inhibitors | 330,000 tested, 0.006% active | AID 488837; further: potency means the concentration at half of the fitted maximal effect
Target sequence (O00167 whole entry, looked up): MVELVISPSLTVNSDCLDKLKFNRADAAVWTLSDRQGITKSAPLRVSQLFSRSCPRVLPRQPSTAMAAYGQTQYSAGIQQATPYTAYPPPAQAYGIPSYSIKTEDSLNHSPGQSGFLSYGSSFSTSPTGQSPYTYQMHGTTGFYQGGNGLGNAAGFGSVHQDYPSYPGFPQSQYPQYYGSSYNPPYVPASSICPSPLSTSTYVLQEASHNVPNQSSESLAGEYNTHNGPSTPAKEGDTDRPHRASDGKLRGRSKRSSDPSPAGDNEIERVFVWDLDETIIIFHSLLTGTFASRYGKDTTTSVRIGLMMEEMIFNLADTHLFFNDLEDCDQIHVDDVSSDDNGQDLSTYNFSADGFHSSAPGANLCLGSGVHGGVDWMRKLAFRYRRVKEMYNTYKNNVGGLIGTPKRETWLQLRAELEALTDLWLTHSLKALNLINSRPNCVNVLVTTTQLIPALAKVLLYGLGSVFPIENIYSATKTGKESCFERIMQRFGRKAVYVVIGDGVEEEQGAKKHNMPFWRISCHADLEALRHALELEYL
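Eya2 (0.2 uM) preincubated 10 min at ambient with compound, then OMFP substrate added at 50 uM; 10 min reaction in 50 mM HEPES pH 7.5, 50 mM NaCl, 5 uM MgCl2, 0.05% BSA, 1 mM DTT. Fluorescence read at Ex 485/Em 525 nm.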
GALK inhibitor – blocks human galactokinase activity | P51570 | Purified GALK, Kinase-Glo residual ATP luminescence | Potency, µM (series often up to 57.5 µM), without a hit: top-dose activity change, negative = inhibition, most hits filed as inhibitors | 270,000 tested, 0.007% active | AID 1868; further: potency means the concentration at half of the fitted maximal effect
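Human GALK (5 nM) with 35 uM ATP and 100 uM galactose in 20 mM HEPES pH 8.0, 5 mM MgCl2, 60 mM NaCl, 1 mM DTT, 0.01% BSA. After 1 h at room temperature, leftover ATP was read by Kinase-Glo Plus luminescence.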
CtBP-E1A inh – inhibitors of CtBP/E1A interaction. 340,000 tested, 0.49% active. activity change, % (no concentration beside the values). AlphaScreen GST-E1A/His-CtBP binding, 1536-well; hits give low values. AID 651724; in the data active means activity change below about -65%; inconclusive means mostly about -30% to -63%
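AlphaScreen with 125 nM GST-E1A and 125 nM His-CtBP (5X stocks) in Tris pH 8.0, 300 mM NaCl, BSA, Tween 20, TCEP. Compounds preincubated 2 h at 37 deg C, then glutathione donor/nickel acceptor beads added for 1 h at 37 deg C in dark.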
TrxR1 substrate – substrates of rat thioredoxin reductase 1; O89049; Potency, µM (top dose mostly 114 µM), for the others: at the highest dose activity change, negative = substrate turnover; purified TrxR1 substrate turnover, NADPH consumption readout; 390,000 tested, 0.01% active; further: potency means the concentration at half of the fitted maximal effect; nearly all actives have a fitted effect of over 50% in size
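Rat TrxR1, dispensed at 90 nM, was prereduced with 400 uM NADPH (final) for 5 min at ~22 deg C, then incubated with compound 15 min before 400 uM selenite. A first-read NADPH fluorescence drop versus no-compound background flagged substrates.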
Six1-Eya2 blk – inhibitors of human Six1/Eya2 interaction | Q15475+O00167 | AlphaScreen GST-Six1/His-Eya2 binding, biochemical; hits give low values | activity change, % (concentration not given with the values) | 360,000 tested, 0.56% active; in the data active means activity change below about -65%; inconclusive means mostly about -30% to -63%
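Homogeneous AlphaScreen proximity assay pairing GST-Six1 with His-tagged Eya2 (added as 5X mix: 250 nM and 500 nM) in 50 mM Tris pH 8.0, 300 mM NaCl, 1 mM TCEP. Glutathione donor and nickel acceptor beads; 1 h, 37 °C, dark.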
TrxR1 inh – blocks rat thioredoxin reductase 1. O89049. recombinant rTrxR1, NADPH fluorescence consumption, selenite substrate. Potency, µM (highest dose often 114 µM), for the others: top-dose activity change, negative = inhibition, actives largely listed as inhibitors. 390,000 tested, 1% active. AID 588453; further: potency means the concentration at half of the fitted maximal effect; nearly all actives have a fitted effect of over 65% in size
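Rat TrxR1 (90 nM in the dispensed reagent) was pre-reduced with 400 uM NADPH for 5 min at room temperature, then incubated with compound for 15 min. After 400 uM selenite was added, NADPH fluorescence (Ex 340/Em 450 nm) was followed for 8 min.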
* marks the source's active call; other numbers are inactive results; ? = inconclusive; · = not tested or not shown; ! = a repeat was not active; [ ] = remark or other dose. Unless noted, the call rests on the fitted dose curve; in most records, active means well fitted curve in the direction sought with a large enough effect; inconclusive means small, poorly fitted or top-dose-only effect, or another doubt; inactive means no such curve, though single readings can be large; an effect the other way counts as inactive or inconclusive. On the % scale 0 is the no-effect control and ±100 the full control effect.

SMILES | Eya2 phos inh | GALK inhibitor | CtBP-E1A inh | TrxR1 substrate | Six1-Eya2 blk | TrxR1 inh
CCOC(=O)C(=Cc1cc(=O)c(OC)co1)C(=O)OCC | 3% | · | 9 | 2% | 1 | 3.5µM*
Cc1cccc(/C=C/C(=O)c2ccc([N+](=O)[O-])o2)c1 | 6% | · | 0 | 1% | -1 | 1.3µM*
CN1c2ccc([N+](=O)[O-])cc2N(C)C1(C)c1ccccc1 (stereo not given) | -19% | 0% | -80* | 2% | -76* | 26%
O=C(N/N=C/c1cc(Br)cc(Cl)c1O)c1ccc2c(c1)OCO2 | · | · | -83* | -15%[57.1 µM] | -81* | 27%[57.1 µM]
COc1ccc(CC(N)c2csc(Nc3cc(NCCCO)ncn3)n2)cc1 (stereo not given) | · | · | -93* | · | -91* | ·
Nc1ncn(C(=S)Nc2ccccc2)n1 | · | · | 9 | -6% | -12 | 16µM*
COc1ccccc1N1CCN(C(=O)/C=C/c2ccco2)CC1 | -1% | 1% | -2 | -7% | -11 | 40µM*
COc1cc(OC)c(-c2nn3c(-c4cc(C)[nH]n4)nnc3s2)cc1OC | · | · | · | 83% | · | -4%
Cc1cccc(OCC(=O)NN2C(=O)C3C4C=CC(O4)C3C2=O)c1 (stereo not given) | 7% | 0% | 4 | 3%[57.1 µM] | 6 | 7%[57.1 µM]
O=C(OCC1CCCO1)c1ccc2c(c1)N(Cc1cccc(Cl)c1)C(=O)c1ccccc1S2(=O)=O (stereo not given) | · | · | · | -1%[57.1 µM] | · | 12%[57.1 µM]
Cc1cc(NC(=O)CCn2c(=O)c3cccn3c3cccnc32)ccc1Br | · | · | · | 54% | · | 26%
C=CCn1c(SCC(=O)NC2CCCC2)nc2scc(-c3ccco3)c2c1=O | -20% | 0% | 0 | -3% | -12 | 35µM*
CCC(C(=O)NC(C)(C)C)n1c(C(c2ccccc2)c2ccccc2)nc2ccccc21 (stereo not given) | · | · | -1 | · | 4 | ·
Cc1cc([N+](=O)[O-])nn1CC(=O)N/N=C/c1ccc(O)cc1O | 1% | · | ? | -12% | -85* | -11%
CCNC(=O)c1c(NC(=O)c2nc(S(=O)(=O)CC)ncc2Cl)sc2c1CCCC2 | · | · | · | -9% | · | 14µM*
COc1ccc(CCn2c(=S)[nH]c(=O)c3cccnc32)cc1OC | · | · | · | -4% | · | -16%
NC(=O)CN1CCN(S(=O)(=O)c2ccc(Cl)cc2)CC1 | -3% | -2% | · | 14%[57.1 µM] | 6 | 35%[57.1 µM]
COc1ccc(-c2c(N)cnc(C(=O)O)c2C)c(OCc2ccccc2)c1OC | · | · | -8 | · | -82* | ·
Cc1ccc(Cl)cc1N1CCN(C(=O)c2c(C)oc3ncnc(N4CCOCC4)c23)CC1 | · | · | · | 2% | · | 9%
COc1ccc(CCNc2nc3ccccc3c3nc(-c4cccc(C)c4)nn23)cc1OC | · | · | · | -1% | · | 8%
CCc1ccc(S(=O)(=O)Nc2cccc(-c3ccc(N4CCOCC4)nn3)c2)cc1 | · | · | · | 2%[57.1 µM] | · | 7%[57.1 µM]
Nc1nnc(CC(=O)N/N=C/c2cc([N+](=O)[O-])cc(Br)c2O)s1 | 5% | -2% | ? | -14% | ? | 35µM*
CCn1c(=O)c([N+](=O)[O-])c(Cl)c2ccccc21 | -4% | -3% | 2 | 5% | -13 | 2.5µM*
O=C(/C=C/c1ccco1)N1CCc2ccccc21 | 5% | -2% | 8 | -12% | -5 | 56µM*
Cc1cc(C)c(S(=O)(=O)N/N=C/c2ccc([N+](=O)[O-])o2)c(C)c1 | 15% | 1% | -6 | -4% | -3 | 13µM*
SMILES | Eya2 phos inh | GALK inhibitor | CtBP-E1A inh | TrxR1 substrate | Six1-Eya2 blk | TrxR1 inh
O=C(Cn1nc2ccccc2n1)N/N=C/c1cc([N+](=O)[O-])ccc1O | 9% | 9% | · | -16%[57.1 µM] | ? | -6%[57.1 µM]
CC(=NNC(=S)N1CC2CCC(CC2)C1)c1ccncn1 | · | · | -96* | -18% | ? | ?
CC(=O)N(C1CC(C)C(C#N)(C#N)C1(C#N)C#N)N(C)C (stereo not given) | 15% | -1% | 2 | 12%[57.1 µM] | ? | 1.6µM*
CNc1nc(-c2ccccn2)nnc1-c1ccccc1 | -33% | 0% | -95* | -9% | -93* | -5%
C/C(=N/NC(=O)CNC(=O)c1ccccn1)c1ccccc1 | -1% | 0% | · | 2% | 5 | 27%
Cc1ccc(S(=O)(=O)/N=C2\C=C(Nc3cccc(C(=O)O)c3)C(=O)c3ccccc32)cc1 | -9% | -29% | ? | -4% | ? | -6%
CC(C)(C)n1ncc2c(=O)n(Cc3ccc(F)cc3F)cnc21 | · | · | · | -4% | · | 10%
CC1CCCN(c2ccc3nc4ccccc4c(=O)n3n2)C1 (stereo not given) | 1% | 0% | 15 | -1%[57.1 µM] | -67* | 8%[57.1 µM]
O=c1c(C(c2ccc(Cl)cc2)c2c(O)nc3n(c2=O)CCCS3)c(O)nc2n1CCCS2 | -2% | 0% | -27 | 2% | -21 | ?
O=C(N/N=C/c1cc([N+](=O)[O-])ccc1O)c1cccc(NC(=O)c2cccc(Cl)c2)c1 | 3% | 13% | 4 | -6%[57.1 µM] | -2 | -2%[57.1 µM]
COc1cc(C(=O)CCN2CCC(c3ccccc3)C2)cc(OC)c1OC (stereo not given) | -7% | -1% | 0 | -7% | 4 | 0.5µM*
O=C(/C=C\c1ccccc1)NCC(=O)N/N=C/c1ccc(O)cc1O | 3% | 0% | -97* | -4% | -75* | 28%
O=C(CSc1ncc(CO)n1Cc1ccccc1)Nc1ccc(C(F)(F)F)cc1 | · | · | · | -4%[57.1 µM] | · | 7%[57.1 µM]
N#Cc1ccc(Oc2cccc3cccnc23)c([N+](=O)[O-])c1 | -1% | 1% | -27 | 9% | -6 | 10%
O=[N+]([O-])c1ccc(S(=O)(=O)Nc2nnc(C(F)(F)F)s2)cc1 | -3% | -3% | 10 | -13% | -5 | 6.3µM*
CC(C)CN(CCCNC(=O)CN1C(=O)COc2ccc(S(=O)(=O)N3CCCCCC3)cc21)CC(C)C | -1% | -6% | 6 | 5% | 2 | 56µM*!
CCc1cccc(NC(=O)c2cnc(SC)nc2-c2ccccc2)c1 | · | · | · | -2% | · | 10%
COc1ccc(Nc2ncc(C(=O)Nc3ccc(F)cc3F)c3ccccc23)cc1 | · | · | · | -7% | · | -8%
CNc1ccc(Br)cc(C(=O)/C=C/c2ccc3c(c2)OCO3)c1=O | 10% | -6% | -7 | -10% | -17 | 14µM*
O=C(/C=C/c1ccco1)NCCc1ccccc1 | -3% | 0% | -3 | -4% | -9 | ?
Cc1ccc(-c2nc3cc(Cl)ccc3o2)cc1NC(=O)c1cc2ccccc2o1 | · | · | · | 17% | · | 27%
O=C(Nc1ccc2nc(SCC(=O)N3CCCC3)sc2c1)c1cccc(Br)c1 | · | · | · | 8% | · | 33%
CCOC(=O)c1cnc2ccc(C(=O)OC)cc2c1NCCCN1CCOCC1 | -20% | 3% | -9 | 8%[57.1 µM] | 4 | -73%
